Data published in PubChem BioAssay (EPA / NIEHS).
Records with an inconclusive call do not appear. Some structures have more than one record in an assay (separate samples or runs), and their calls can disagree. Active and inactive are the calls of the source. How the source made its calls, unless noted: active means hit-call score of the fitted dose curve at least 0.9, where 1 is the maximum; inconclusive means response in the unintended direction; inactive means score below 0.9.

Key:
[1] = molecular target: rat Serotonin Transporter (SERT), Slc6a4 (gene 25553) (UniProt P31652); assay: NVS_TR_rSERT: NovaScreen (NVS) Transporter Assay for rat Serotonin Transporter (SERT) (AID 2283375)
Procedure, shortened: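 Radioligand displacement, filter scintillation readout; rat forebrain membrane prep, 1 h post-dose. Single-conc 25 uM duplicate screen, then concentration-response on actives. Loss of signal vs DMSO baseline.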

[2] = molecular target: human Norepinephrine Transporter (NET), SLC6A2 (gene 6530) (UniProt P23975); assay: NVS_TR_hNET: NovaScreen (NVS) Transporter Assay for human Norepinephrine Transporter (NET) (AID 2283377);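 further: cell-free membrane protein extracted from CHO cells expressing human NET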;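 on AC50: displacement of radioligand from human NET seen as loss of scintillation signal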
Procedure, shortened: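 In this cell-free binding screen, chemicals at 25 uM (duplicate) compete with a radioligand for CHO-derived human NET over 1 hour, with filter-based radiodetection.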

[3] = molecular target: Retinoic acid receptor RXR-alpha (Homo sapiens) (UniProt P19793); assay: OT_NURR1_NURR1RXRa_0480: Odyssey Thera (OT) 8-hour HEK293T Protein Complementation Assay for Nurr1/retinoid X receptor (RXR) (AID 2283385)
Procedure, shortened: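 Gain in fluorescent complementation signal over DMSO, measured 8 hours after chemical dosing of human kidney HEK293T cells, indicated enhanced Nurr1–RXRα association.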

[4] = molecular target: Agonist Androgen Response Element (ARE), AR (gene 367) (UniProt P10275); assay: OT_AR_ARELUC_AG_1440: Odyssey Thera (OT) 24-hour CHO-K1 Luciferase Assay for Agonist Androgen Response Element (ARE) (AID 2283379)
Procedure, shortened: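 Luminescence increase above DMSO, read after a 24 h compound treatment of CHO-K1 cells expressing an androgen response element luciferase reporter, gives the single primary endpoint; concentration-response fitting used the positive direction.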

[5] = molecular target: Estrogen receptor beta (Homo sapiens) (UniProt Q92731); assay: OT_ER_ERbERb_1440: Odyssey Thera (OT) 24-hour HEK293T Protein-Complementation Assay for Estrogen Receptor-beta/-beta Homodimer (AID 2283380);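 further: fluorescence gain from ER beta LBD homodimer complementation read by laser scanning cytometry; scored as signal increase over DMSO baseline for both agonists and antagonists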
Procedure, shortened: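 HEK293T cells stably expressing human ER-beta LBD (aa 310-547) PCA homodimer pair, dosed 24 h; formaldehyde-fixed, Draq5-stained. Readout: increase in nuclear (agonist) or nuclear plus cytoplasmic (antagonist) fluorescence intensity versus DMSO, gain-of-signal fitting.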

[6] = molecular target: Estrogen receptor (Homo sapiens) (UniProt P03372); assay: OT_ERa_GFPERaERE_0480: Odyssey Thera (OT) 8-hour HeLa Transcription Induction Assay for Estrogen Receptor (AID 2283381; active means hit-call score of the fitted dose curve at least 0.9, where 1 is the maximum; inactive means score below 0.9)
Procedure, shortened: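 An 8 h HeLa transcription-induction format with a GFP reporter under ERE control, read by fluorescence microscopy; single endpoint fitted positively with DMSO as baseline.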

[7] = molecular target: Estrogen receptor (Homo sapiens) (UniProt P03372); assay: OT_ERa_GFPERaERE_0120: Odyssey Thera (OT) 2-hour HeLa Transcription Induction Assay for Estrogen Receptor (AID 2283382)
Procedure, shortened: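 Two-hour compound treatment of HeLa cells preceded microscopy imaging of an inducible fluorescent reporter. Image-based quantification gave one endpoint, analysed for signal increase relative to DMSO controls.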

[8] = molecular target: Peroxisome proliferator-activated receptor gamma (Homo sapiens) (UniProt P37231); assay: OT_PPARg_PPARgSRC1_0480: Odyssey Thera (OT) 8-hour Protein-Complementation Assay for Peroxisome Proliferator-activated Receptor Gamma / SRC-1 Co-activator (AID 2283387);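 further: nuclear to cytoplasmic split Venus YFP fluorescence ratio reporting PPARg SRC-1 interaction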
Procedure, shortened: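 HEK293T transiently transfected with PPARg and SRC-1 fused to Venus YFP fragments, compounds 8 h at 37C. Fixed, Draq5-stained cells imaged; nuclear/cytoplasmic 488 nm fluorescence ratio over at least 350 cells per image; gain fitted versus DMSO.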

[9] = molecular target: Peroxisome proliferator-activated receptor gamma (Homo sapiens) (UniProt P37231); assay: OT_PPARg_PPARgSRC1_1440: Odyssey Thera (OT) 24-hour Protein-Complementation Assay for Peroxisome Proliferator-activated Receptor Gamma/ SRC-1 Co-activator (AID 2283388)
Procedure, shortened: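 Readout: nuclear-to-cytoplasmic 488 nm fluorescence ratio, ≥350 cells per image, 8 images per well, after 24 h compound exposure of HEK293T expressing PPARg/SRC-1 split-YFP fusions. Activity fitted in positive direction against DMSO.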

[10] = molecular target: human Dopamine Transporter (DAT), SLC6A3 (gene 6531) (UniProt Q01959); assay: NVS_TR_hDAT: NovaScreen (NVS) Transporter Assay for human Dopamine Transporter (DAT) (AID 2283374);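 further: activity means loss of bound radioligand signal relative to DMSO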
Procedure, shortened: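 Extracted human SLC6A3 protein incubated 1 h with radioligand and test chemical; bound fraction separated on filters and counted. Single 25 uM duplicate screen preceded concentration-response follow-up; positive and negative controls on every plate.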

Sequence of Agonist Androgen Response Element (ARE), AR (gene 367) (P10275 whole entry, looked up): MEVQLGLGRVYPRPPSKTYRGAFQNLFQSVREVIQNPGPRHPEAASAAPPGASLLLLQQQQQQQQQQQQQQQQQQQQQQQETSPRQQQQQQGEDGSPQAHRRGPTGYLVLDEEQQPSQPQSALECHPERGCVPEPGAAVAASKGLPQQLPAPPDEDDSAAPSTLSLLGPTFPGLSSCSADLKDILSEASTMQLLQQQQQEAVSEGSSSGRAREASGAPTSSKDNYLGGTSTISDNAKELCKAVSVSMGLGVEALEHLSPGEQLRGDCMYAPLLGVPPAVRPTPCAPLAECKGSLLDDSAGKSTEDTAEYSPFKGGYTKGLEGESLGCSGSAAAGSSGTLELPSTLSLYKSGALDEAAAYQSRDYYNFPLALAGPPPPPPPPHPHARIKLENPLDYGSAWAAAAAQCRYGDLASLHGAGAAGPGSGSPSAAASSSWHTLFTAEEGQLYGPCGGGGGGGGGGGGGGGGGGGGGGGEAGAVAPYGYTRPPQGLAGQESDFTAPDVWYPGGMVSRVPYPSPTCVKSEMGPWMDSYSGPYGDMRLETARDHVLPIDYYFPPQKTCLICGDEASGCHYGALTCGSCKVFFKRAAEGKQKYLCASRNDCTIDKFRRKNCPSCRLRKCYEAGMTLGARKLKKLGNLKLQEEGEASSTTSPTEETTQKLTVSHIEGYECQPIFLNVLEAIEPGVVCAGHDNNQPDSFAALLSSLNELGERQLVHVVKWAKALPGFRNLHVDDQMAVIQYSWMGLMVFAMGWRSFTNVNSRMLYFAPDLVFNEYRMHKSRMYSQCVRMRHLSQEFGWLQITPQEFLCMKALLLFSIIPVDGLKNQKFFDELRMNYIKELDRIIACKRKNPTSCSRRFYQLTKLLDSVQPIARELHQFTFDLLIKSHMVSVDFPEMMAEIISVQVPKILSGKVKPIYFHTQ
Sequence of Estrogen receptor beta (Homo sapiens) (Q92731 whole entry, looked up, the tested form may be a part): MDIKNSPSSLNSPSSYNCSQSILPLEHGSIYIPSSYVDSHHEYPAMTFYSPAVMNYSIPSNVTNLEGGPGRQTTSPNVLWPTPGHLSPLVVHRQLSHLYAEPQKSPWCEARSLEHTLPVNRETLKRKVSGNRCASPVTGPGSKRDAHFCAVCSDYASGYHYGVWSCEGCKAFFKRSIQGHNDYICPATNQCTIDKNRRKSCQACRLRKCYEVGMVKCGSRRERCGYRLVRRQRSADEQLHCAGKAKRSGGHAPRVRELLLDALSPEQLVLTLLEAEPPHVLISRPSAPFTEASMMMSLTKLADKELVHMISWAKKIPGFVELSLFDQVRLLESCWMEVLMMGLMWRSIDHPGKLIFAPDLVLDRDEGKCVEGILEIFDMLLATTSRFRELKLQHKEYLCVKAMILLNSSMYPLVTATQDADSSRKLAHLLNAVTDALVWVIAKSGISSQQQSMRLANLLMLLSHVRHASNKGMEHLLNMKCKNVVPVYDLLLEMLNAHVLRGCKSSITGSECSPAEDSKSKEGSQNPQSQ
Sequence of rat Serotonin Transporter (SERT), Slc6a4 (gene 25553) (P31652 whole entry, looked up): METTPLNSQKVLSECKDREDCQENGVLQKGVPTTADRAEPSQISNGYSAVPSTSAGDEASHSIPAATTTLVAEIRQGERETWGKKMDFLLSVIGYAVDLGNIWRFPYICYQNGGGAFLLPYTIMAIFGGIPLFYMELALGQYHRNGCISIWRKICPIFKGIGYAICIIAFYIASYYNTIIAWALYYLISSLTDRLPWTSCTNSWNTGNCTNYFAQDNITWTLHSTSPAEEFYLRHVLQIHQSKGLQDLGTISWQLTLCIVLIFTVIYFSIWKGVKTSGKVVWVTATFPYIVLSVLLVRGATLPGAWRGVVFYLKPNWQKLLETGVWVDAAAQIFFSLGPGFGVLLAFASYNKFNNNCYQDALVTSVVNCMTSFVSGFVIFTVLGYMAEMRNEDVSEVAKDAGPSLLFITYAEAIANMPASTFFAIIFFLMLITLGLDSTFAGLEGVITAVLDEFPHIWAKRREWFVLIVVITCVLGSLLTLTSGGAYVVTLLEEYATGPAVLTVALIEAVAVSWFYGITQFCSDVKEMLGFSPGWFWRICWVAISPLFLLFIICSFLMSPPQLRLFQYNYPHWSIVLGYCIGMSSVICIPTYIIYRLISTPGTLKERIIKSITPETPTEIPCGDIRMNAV
Sequence of Estrogen receptor (Homo sapiens) (P03372 whole entry, looked up): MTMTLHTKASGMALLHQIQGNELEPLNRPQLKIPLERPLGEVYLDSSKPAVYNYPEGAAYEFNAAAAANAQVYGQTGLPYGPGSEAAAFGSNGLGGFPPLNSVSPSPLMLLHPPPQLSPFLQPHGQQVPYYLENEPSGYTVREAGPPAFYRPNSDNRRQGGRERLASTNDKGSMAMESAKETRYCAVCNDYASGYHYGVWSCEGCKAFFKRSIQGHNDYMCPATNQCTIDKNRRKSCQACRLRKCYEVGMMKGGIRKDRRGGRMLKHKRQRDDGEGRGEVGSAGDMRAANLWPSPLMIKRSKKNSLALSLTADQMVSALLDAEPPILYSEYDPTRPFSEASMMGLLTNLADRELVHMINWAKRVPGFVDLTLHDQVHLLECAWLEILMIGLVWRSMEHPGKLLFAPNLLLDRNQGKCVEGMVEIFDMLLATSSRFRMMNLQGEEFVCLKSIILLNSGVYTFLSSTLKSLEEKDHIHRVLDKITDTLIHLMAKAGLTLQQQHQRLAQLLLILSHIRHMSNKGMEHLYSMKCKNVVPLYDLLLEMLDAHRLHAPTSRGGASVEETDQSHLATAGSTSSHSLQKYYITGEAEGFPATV
Sequence of Retinoic acid receptor RXR-alpha (Homo sapiens) (P19793 whole entry, looked up): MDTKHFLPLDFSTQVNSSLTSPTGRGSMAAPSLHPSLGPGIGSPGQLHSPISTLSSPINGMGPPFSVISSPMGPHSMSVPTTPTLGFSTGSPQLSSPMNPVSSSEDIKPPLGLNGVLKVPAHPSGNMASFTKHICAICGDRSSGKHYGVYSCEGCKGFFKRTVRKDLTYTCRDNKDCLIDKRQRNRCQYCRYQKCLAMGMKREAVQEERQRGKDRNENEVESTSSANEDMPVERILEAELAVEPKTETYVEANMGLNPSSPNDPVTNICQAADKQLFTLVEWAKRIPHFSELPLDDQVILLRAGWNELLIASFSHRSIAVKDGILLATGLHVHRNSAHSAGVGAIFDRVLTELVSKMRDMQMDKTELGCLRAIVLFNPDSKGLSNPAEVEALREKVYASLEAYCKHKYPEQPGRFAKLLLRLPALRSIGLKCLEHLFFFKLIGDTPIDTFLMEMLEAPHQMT
Sequence of Peroxisome proliferator-activated receptor gamma (Homo sapiens) (P37231 whole entry, looked up, the tested form may be a part): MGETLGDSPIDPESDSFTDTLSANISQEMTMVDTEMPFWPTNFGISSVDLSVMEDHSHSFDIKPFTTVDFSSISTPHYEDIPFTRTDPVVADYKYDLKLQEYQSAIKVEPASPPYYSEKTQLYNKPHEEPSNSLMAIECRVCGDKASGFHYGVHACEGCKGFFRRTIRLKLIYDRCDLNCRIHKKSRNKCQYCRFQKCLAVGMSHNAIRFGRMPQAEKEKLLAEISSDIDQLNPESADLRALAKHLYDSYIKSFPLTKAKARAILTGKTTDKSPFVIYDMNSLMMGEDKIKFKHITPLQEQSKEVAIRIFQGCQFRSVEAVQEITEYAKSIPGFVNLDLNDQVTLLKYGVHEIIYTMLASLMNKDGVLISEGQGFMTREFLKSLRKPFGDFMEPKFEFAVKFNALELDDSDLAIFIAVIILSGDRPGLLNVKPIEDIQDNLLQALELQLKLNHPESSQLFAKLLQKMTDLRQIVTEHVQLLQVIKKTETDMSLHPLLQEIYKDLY
Sequence of human Norepinephrine Transporter (NET), SLC6A2 (gene 6530) (P23975 whole entry, looked up): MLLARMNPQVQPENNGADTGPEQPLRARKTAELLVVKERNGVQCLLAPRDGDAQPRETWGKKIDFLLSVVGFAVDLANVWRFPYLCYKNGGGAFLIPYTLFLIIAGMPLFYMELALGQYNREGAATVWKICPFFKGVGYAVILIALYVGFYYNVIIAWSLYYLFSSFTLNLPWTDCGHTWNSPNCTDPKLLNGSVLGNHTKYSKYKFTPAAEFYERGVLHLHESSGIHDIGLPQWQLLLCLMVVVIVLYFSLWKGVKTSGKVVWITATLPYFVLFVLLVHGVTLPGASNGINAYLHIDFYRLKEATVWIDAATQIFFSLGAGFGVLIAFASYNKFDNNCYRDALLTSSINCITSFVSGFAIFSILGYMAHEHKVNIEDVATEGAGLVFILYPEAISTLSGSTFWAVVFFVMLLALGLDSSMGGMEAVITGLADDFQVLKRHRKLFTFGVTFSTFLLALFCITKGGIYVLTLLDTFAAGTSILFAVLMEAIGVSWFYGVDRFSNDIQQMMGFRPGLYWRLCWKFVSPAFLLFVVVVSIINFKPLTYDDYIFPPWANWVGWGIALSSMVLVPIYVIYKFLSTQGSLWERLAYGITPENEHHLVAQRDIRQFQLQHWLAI
Sequence of human Dopamine Transporter (DAT), SLC6A3 (gene 6531) (Q01959 whole entry, looked up): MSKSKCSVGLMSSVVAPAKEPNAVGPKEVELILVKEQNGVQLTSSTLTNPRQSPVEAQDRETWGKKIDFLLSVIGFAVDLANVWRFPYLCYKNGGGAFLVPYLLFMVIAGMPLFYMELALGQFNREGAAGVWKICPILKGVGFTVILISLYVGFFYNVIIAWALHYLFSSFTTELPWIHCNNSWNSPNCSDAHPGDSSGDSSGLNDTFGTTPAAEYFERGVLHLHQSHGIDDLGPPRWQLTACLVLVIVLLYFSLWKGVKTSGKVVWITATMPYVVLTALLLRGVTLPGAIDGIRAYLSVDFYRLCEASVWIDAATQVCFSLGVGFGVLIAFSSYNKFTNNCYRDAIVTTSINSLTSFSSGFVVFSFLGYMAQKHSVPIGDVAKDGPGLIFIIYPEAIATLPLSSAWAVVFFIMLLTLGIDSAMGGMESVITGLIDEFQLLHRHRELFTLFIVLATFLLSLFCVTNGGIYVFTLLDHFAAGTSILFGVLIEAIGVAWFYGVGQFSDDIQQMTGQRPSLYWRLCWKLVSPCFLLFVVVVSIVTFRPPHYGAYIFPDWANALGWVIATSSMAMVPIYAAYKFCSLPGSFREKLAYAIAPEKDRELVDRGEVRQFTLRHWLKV

Compound: O=C1OC2(c3ccccc31)c1cc(I)c(O)c(I)c1Oc1c2cc(I)c(O)c1I
- AC50 [1]: 0.953 µM (active)
- AC50 [2]: 0.566 µM (active)
- outcome [3]: inactive

Compound: CCCCCCCCCC=CCC1CC(=O)OC1=O (stereo not given)
- AC50 [4]: 21.2 µM (active)
- outcome [5]: inactive
- outcome [6]: inactive
- outcome [7]: inactive
- outcome [3]: inactive
- outcome [8]: inactive
- outcome [9]: inactive

Compound: C=Cc1ccc(O)c(OC)c1
- AC50 [2]: 19.1 µM (active)

Compound: c1ccc2c(c1)CCC2
- outcome [2]: inactive

Compound: CCOC(OCC)C(=O)c1ccccc1
- AC50 [10]: 7 µM (active)

Compound: CCCCCc1ccc(O)cc1
- AC50 [10]: 6.09 µM (active)
- AC50 [2]: 14.6 µM (active)

Compound: Oc1cccc2c(O)cccc12
- AC50 [10]: 25 µM (active)
- outcome [2]: inactive

Compound: CC(C)(C)c1ccc(O)c(O)c1
- AC50 [2]: 18.4 µM (active)
- outcome [2]: inactive

Compound: Clc1ccc(Nc2nnc(Cc3ccncc3)c3ccccc23)cc1
- AC50 [10]: 0.987 µM (active)
- outcome [1]: inactive
- AC50 [2]: 0.898 µM (active)

Compound: NC(=NCCCCCCN=C(N)/N=C(\N)Nc1ccc(Cl)cc1)/N=C(\N)Nc1ccc(Cl)cc1
- AC50 [10]: 0.458 µM (active)
- AC50 [1]: 0.322 µM (active)
- AC50 [2]: 0.356 µM (active)
- outcome [4]: inactive
- AC50 [6]: 24.5 µM (active)
- AC50 [7]: 28.6 µM (active)
- outcome [8]: inactive
- outcome [9]: inactive

Compound: CCCCN(C)C
- outcome [10]: inactive

Compound: Clc1ccc2c(Cl)ccnc2c1
- AC50 [2]: 25 µM (active)

Compound: CCCCCCCCCCCCCCCCCC[N+](C)(C)Cc1ccccc1
- outcome [10]: inactive
- AC50 [1]: 7.73 µM (active)
- AC50 [2]: 2.49 µM (active)

Compound: CCCCCCc1ccc(N)cc1
- outcome [4]: inactive
- outcome [5]: inactive
- outcome [6]: inactive
- outcome [7]: inactive
- outcome [3]: inactive
- outcome [8]: inactive
- outcome [9]: inactive

Compound: Oc1cc2ccccc2cc1O
- outcome [2]: inactive

Compound: CCCCCCC(C)(C)C(=O)O
- outcome [4]: inactive
- outcome [5]: inactive
- outcome [6]: inactive
- outcome [7]: inactive
- outcome [3]: inactive
- outcome [8]: inactive
- outcome [9]: inactive

Compound: C[C@]12CC[C@@H]3c4ccc(O)cc4CC[C@H]3[C@@H]1C[C@@H](O)[C@@H]2O
- AC50 [10]: 15.4 µM (active)
- AC50 [5]: 0.03 µM (active)
- outcome [3]: inactive
- outcome [8]: inactive
- outcome [9]: inactive

Compound: CC(C)c1c(C(=O)Nc2ccccc2)c(-c2ccccc2)c(-c2ccc(F)cc2)n1CC[C@@H](O)C[C@@H](O)CC(=O)O
- outcome [8]: inactive
- outcome [9]: inactive

Compound: CS(=O)(=O)c1ccc([C@@H](CC2CCCC2)C(=O)Nc2cnccn2)cc1Cl
- outcome [3]: inactive

Compound: Cc1ccc(S(=O)(=O)O)cc1
- outcome [5]: inactive

Compound: OCC(CO)(CBr)CBr
- outcome [3]: inactive
- outcome [8]: inactive
- outcome [9]: inactive

Compound: CC(C)[C@@H]1CC[C@@H](C)C[C@H]1O
- outcome [5]: inactive
- outcome [8]: inactive
- outcome [9]: inactive

Compound: O=C(O)c1cccc(C(=O)O)n1
- outcome [5]: inactive
- outcome [6]: inactive
- outcome [7]: inactive
- outcome [3]: inactive
- outcome [8]: inactive
- outcome [9]: inactive

Compound: O=C1NS(=O)(=O)c2ccccc21
- outcome [5]: inactive
- outcome [3]: inactive
- outcome [8]: inactive
- outcome [9]: inactive

Compound: CCC(C)c1ccccc1O (stereo not given)
- outcome [5]: inactive
- outcome [3]: inactive
- outcome [8]: inactive
- outcome [9]: inactive

Compound: O=C(CCCN1CCC(O)(c2ccc(Cl)cc2)CC1)c1ccc(F)cc1
- outcome [5]: inactive
- outcome [3]: inactive
- outcome [8]: inactive
- outcome [9]: inactive

Compound: Cc1cc(Cc2cc(C)cc(C(C)(C)C)c2O)c(O)c(C(C)(C)C)c1
- outcome [5]: inactive
- outcome [6]: inactive
- outcome [7]: inactive
- outcome [9]: inactive

Compound: CCc1ccccc1O
- outcome [5]: inactive
- outcome [6]: inactive
- outcome [7]: inactive
- outcome [8]: inactive
- outcome [9]: inactive

Compound: CCCCCCCCCCCCOC(=O)c1cc(O)c(O)c(O)c1
- AC50 [5]: 11.9 µM (active)
- AC50 [6]: 49.2 µM (active)
- AC50 [7]: 84.1 µM (active)
- outcome [8]: inactive
- outcome [9]: inactive

Compound: CCCCCC(C)OC(=O)COc1ccc(Cl)c2cccnc12 (stereo not given)
- outcome [6]: inactive
- outcome [7]: inactive
- AC50 [3]: 15 µM (active)
- outcome [8]: inactive
- outcome [9]: inactive

Compound: CCCCCCCCCCCC
- AC50 [3]: 39.2 µM (active)
- outcome [8]: inactive
- outcome [9]: inactive

Compound: Cc1ccc(C)c(S(=O)(=O)O)c1
- outcome [3]: inactive
- outcome [8]: inactive
- outcome [9]: inactive

Compound: O=C(O)C(=O)O
- outcome [8]: inactive
- outcome [9]: inactive

Compound: C=CC(C)(CCC=C(C)C)OC(C)=O (stereo not given)
- outcome [6]: inactive
- outcome [7]: inactive
- outcome [3]: inactive
- outcome [8]: inactive
- outcome [9]: inactive

Compound: c1cnc2c(c1)ccc1cccnc12
- outcome [5]: inactive
- outcome [3]: inactive
- outcome [8]: inactive
- outcome [9]: inactive

Compound: NS(=O)(=O)O
- outcome [5]: inactive
- outcome [3]: inactive
- outcome [8]: inactive
- outcome [9]: inactive

Compound: NCc1cccc(CN)c1
- outcome [5]: inactive
- outcome [6]: inactive
- outcome [7]: inactive
- outcome [8]: inactive
- outcome [9]: inactive

Compound: Cc1cc(C(C)(C)C)c(O)c(C(C)(C)C)c1
- outcome [5]: inactive
- AC50 [3]: 74.6 µM (active)
- outcome [8]: inactive
- outcome [9]: inactive

Compound: CCCCc1oc2ccccc2c1C(=O)c1cc(I)c(OCCN(CC)CC)c(I)c1
- outcome [5]: inactive
- outcome [6]: inactive
- outcome [7]: inactive
- AC50 [3]: 8.75 µM (active)
- outcome [3]: inactive
- outcome [8]: inactive
- outcome [9]: inactive

Compound: Cc1[nH]nc2c1N=C(c1ccccc1Cl)c1cc([N+](=O)[O-])ccc1N2
- outcome [5]: inactive

Compound: NCCN
- outcome [6]: inactive
- outcome [7]: inactive
- outcome [8]: inactive
- outcome [9]: inactive

Compound: CCCCC(CC)C(=O)O (stereo not given)
- outcome [8]: inactive
- outcome [9]: inactive

Compound: O=S(=O)(O)c1ccccc1
- outcome [5]: inactive
- outcome [3]: inactive
- outcome [8]: inactive
- outcome [9]: inactive

Compound: CCCCC=O
- outcome [3]: inactive

Compound: CCCCCCCCCCCC(=O)O
- outcome [5]: inactive
- outcome [3]: inactive
- outcome [8]: inactive
- outcome [9]: inactive
